These results are taken from PubChem BioAssay (NCATS).

Assay [1] can be described thus: qHTS profiling of the MIPE4 collection as inhibitors of Plasmodium falciparum (DD2) proliferation (Rep 2) (AID 743346; call rule not given here). The conditions noted are these: P. falciparum Dd2 in erythrocytes, SYBR Green DNA, 72 h; at 28.5 µM unless noted. Summed up:
(§1)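 Parasite DNA was quantified by SYBR Green I fluorescence (ex 485, em 535 nm) after overnight lysis in saponin/Triton buffer at room temperature. Cultures at 0.3% parasitemia and 2.5% hematocrit were first exposed to compound for 72 h at 37 C; signals were normalised to artemisinin (0.29 uM) and vehicle wells.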
(In qHTS, concentration-response curves come from the screen itself.)

Assay [2] can be described thus: High-throughput drug toxicity screening in the BPDCN cell line Cal-1 (AID 1224825; call rule not given here). To be noted: Cal-1 BPDCN cell viability, qHTS; at 45.8 µM (top of the series) unless noted. Summed up:
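CellTiter-Glo luminescence after 48 h compound exposure; percent activity scaled with DMSO as 100% and bortezomib (9.2 uM final) as 0%. Cal-1 cells seeded at 500/well in RPMI, 10% FBS, no phenol red.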

Assay [3] is described as follows: qHTS assay for measurement of the activity of small molecule inhibitors on Zika virus induced Caspase-3 activity in human iPSC derived neural progenitor cells (hNPCs) (AID 1224857). Further: nearly all actives have a fitted effect of over 65% in size. Further: potency means the concentration at half of the fitted maximal effect. The method in brief: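 Pretreat hNPCs with compound 1 h; infect ZIKV 2 FFU/cell; 6 h 37 C, 5% CO2; Caspase-Glo 3/7, 30 min RT; luminescence; normalize to no-virus and virus-only wells.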

The nature of assay [4]: qHTS assay for measurement of the activity of small molecule inhibitors on Zika virus induced Caspase-3 activity in human astrocytoma cells (AID 1224859). Further: potency means the concentration at half of the fitted maximal effect. Summed up:
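Human SNB-19 astrocytoma cells in RPMI 1640 with 10% FBS receive compound one hour ahead of Zika virus at 2 FFU/cell. After 6 h infection, caspase-3/7 activity is detected by Caspase-Glo luminescence.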

The nature of assay [5]: qHTS Screen of the MIPE 4.0 Collection Against Ewings Sarcoma (RDES) (AID 1259252). Further: nearly all actives have a fitted effect of over 35% in size. Further: potency means the concentration at half of the fitted maximal effect. Summed up:
(§2)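 Dose series incubated 48 h with cells in RPMI plus 5% FBS, glutamine and penicillin/streptomycin; cell viability then quantified via CellTiter-Glo.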

Assay [6] is described as follows: qHTS Screen of the MIPE 4.0 Collection Against Ewings Sarcoma (TC71) (AID 1259253). Further: nearly all actives have a fitted effect of over 40% in size. Further: potency means the concentration at half of the fitted maximal effect. Summed up:
as §2

The nature of assay [7]: qHTS Screen of the MIPE 4.0 Collection Against Ewings Sarcoma (EW8) (AID 1259255). Further: nearly all actives have a fitted effect of over 35% in size. Further: potency means the concentration at half of the fitted maximal effect.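 On viability: 100% = DMSO-treated cells and 0% = medium-only wells without cells.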 The method in brief: as §2
A short description of assay [8]: qHTS profiling of the MIPE4 collection as inhibitors of Plasmodium falciparum (DD2) proliferation (AID 743345; call rule not given here). The conditions noted are these: P. falciparum Dd2 in erythrocytes, SYBR Green DNA, 72 h; at 28.5 µM unless noted. Summed up: as §1
The nature of assay [9]: qHTS profiling of the MIPE4 collection as inhibitors of Plasmodium falciparum (HB3) proliferation (AID 743347; call rule not given here;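 further: plate controls were DMSO vehicle wells for no effect and artemisinin wells for full effect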). To be noted: P. falciparum HB3 in erythrocytes, SYBR Green DNA, 72 h; at 28.5 µM unless noted. The method in brief:
as §1

Inconclusive results are not listed. Activity calls are given as the source filed them. Unless noted, the call rests on the fitted dose curve; in most records, active means well fitted inhibition curve with a large enough effect; inconclusive means small, poorly fitted or top-dose-only effect; inactive means no such curve, though single readings can be large or run the other way. Residues, ends and D or L forms follow the SMILES beside them. *: point of attachment. Cbz = O=C(OCc1ccccc1)*

Take `COc1cc([C@@H]2c3cc4c(cc3[C@H](O)[C@H]3COC(=O)[C@@H]23)OCO4)cc(OC)c1OC`: in assay [1], the parasite growth, % of control (lower = inhibition) is 29.1%. Further, the viability (% of control) in assay [2] worked out at 11.1%. Moreover, the Potency result in [3] and in assay [4] was “inactive” throughout. Moreover, the values for the Potency in [5], in assay [6] and in assay [7] were 0.0743 µM (active), 0.187 µM (active) and 0.105 µM (active), respectively.

Take `Cc1onc(-c2ccccc2)c1C(=O)N[C@@H]1C(=O)N2[C@@H](C(=O)O)C(C)(C)S[C@@H]12`: in [8], the parasite growth remaining, % of DMSO control (lower = more inhibition) was determined as 99.9%. In addition, the viability (% of control) in [2] stood at 120%. The Potency entry in assay [3], in assay [4], in [5], in assay [6] and in [7] was “inactive” throughout.

With `NC(=O)c1ncn([C@@H]2O[C@H](CO)[C@@H](O)[C@@H]2O)c1N`, the parasite growth remaining, % of DMSO control (lower = more inhibition) in assay [8] worked out at 91.5%. The parasite growth, % of control (lower = inhibition) in assay [1] turned out to be 95.2%. The growth, % of control in assay [9] amounted to 68.2%. Further, the viability (% of control) in assay [2] worked out at 112%. Also, the Potency entry in assay [3], in assay [4], in assay [5], in [6] and in [7] was “inactive” each time.

As to `CC(C)C[C@@H](C=O)NC(=O)[C@H](CC(C)C)NC(=O)[C@H](CC(C)C)NC(=O)OCc1ccccc1` (Cbz-Leu-Leu-Leu-aldehyde), in assay [8], the parasite growth remaining, % of DMSO control (lower = more inhibition) was determined as 6.51%. The parasite growth, % of control (lower = inhibition) in [1] was 8.46%. In addition, the growth, % of control in [9] turned out to be 6.33%. In assay [2], the viability (% of control) amounted to 4.19%. Besides, the Potency result in assay [3] and in assay [4] was “inactive” in each case. Besides, the figures for the Potency in assay [5], in [6] and in assay [7] were 0.469 µM (active), 0.59 µM (active) and 0.332 µM (active), respectively.

For the molecule `CC(C)(O)CC[C@@H](O)[C@](C)(O)[C@H]1CC[C@@]2(O)C3=CC(=O)[C@@H]4C[C@@H](O)[C@@H](O)C[C@]4(C)[C@@H]3CC[C@]12C`, the parasite growth remaining, % of DMSO control (lower = more inhibition) in [8] is 110%. Further, in [1], the parasite growth, % of control (lower = inhibition) turned out to be 122%. Also, in assay [9], the growth, % of control was 674%. The viability (% of control) in assay [2] is 104%. Besides, the Potency result in [3], in [4], in [5], in assay [6] and in assay [7] was “inactive” each time.

For `CC(C)C[C@H](NC(=O)[C@@H](NC(=O)c1cccc(-c2ccccc2)n1)[C@@H](C)O)B(O)O`, the parasite growth remaining, % of DMSO control (lower = more inhibition) in assay [8] is 8.79%. Moreover, the parasite growth, % of control (lower = inhibition) in assay [1] worked out at 7.67%. Besides, in [2], the viability (% of control) was 4.67%. For the same molecule, in [3], the Potency result was “inactive”. Besides, the results for the Potency in assay [5], in assay [6] and in [7] were 0.059 µM (active), 0.0743 µM (active) and 0.0372 µM (active), respectively.

As for `C[C@H](NC(=O)Cc1cc(F)cc(F)c1)C(=O)N[C@H](C(=O)OC(C)(C)C)c1ccccc1`, the parasite growth remaining, % of DMSO control (lower = more inhibition) in [8] was 95.2%. Moreover, the parasite growth, % of control (lower = inhibition) in [1] was 79.9%. Further, the viability (% of control) in assay [2] was found to be 96.1%. Besides, the Potency result in [3], in [4], in assay [5], in assay [6] and in [7] was “inactive” each time.

As for `C[C@](Cc1c[nH]c2ccccc12)(NC(=O)OC1C2CC3CC(C2)CC1C3)C(=O)NC[C@H](NC(=O)CCC(=O)O)c1ccccc1` (stereo partly specified), in assay [8], the parasite growth remaining, % of DMSO control (lower = more inhibition) was 36.8%. Also, the parasite growth, % of control (lower = inhibition) in assay [1] amounted to 30.8%. In assay [9], this molecule returned a growth, % of control of 10.5%. Moreover, the viability (% of control) in [2] was found to be 4.7%. Moreover, the Potency entry in [3], in assay [4], in [5], in [6] and in assay [7] was “inactive” in each case.

On to `C[C@H](NC(=O)[C@@H](O)c1cc(F)cc(F)c1)C(=O)N[C@@H]1C(=O)N(C)c2ccccc2-c2ccccc21`, for which the parasite growth remaining, % of DMSO control (lower = more inhibition) in assay [8] was found to be 12.1%. In addition, the parasite growth, % of control (lower = inhibition) in [1] amounted to 27.7%. Also, the viability (% of control) in assay [2] was found to be 103%. The Potency entry in assay [3], in [4] and in assay [7] was “inactive” throughout. The Potency in assay [6] was 20.9 µM (active).

On to `O=C(C=CC=Cc1ccc2c(c1)OCO2)N1CCCCC1`, for which the parasite growth remaining, % of DMSO control (lower = more inhibition) in assay [8] came out at 15.8%. The parasite growth, % of control (lower = inhibition) in assay [1] was 123%. This molecule registered a growth, % of control in assay [9] of 95%. Further, in assay [2], the viability (% of control) was 101%. The Potency in [3] is 14.8 µM (active); in assay [4], 10.5 µM (active). Moreover, the Potency result in [5], in assay [6] and in [7] was “inactive” in each case.
